# Experimental data reported in PubChem BioAssay (NCI).
# Compounds without any hit were thinned out: in the full panel of roughly 83,000, 20% have a hit.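 Cell lines were cultured in 96-well plates, exposed to a single compound concentration, and assessed for percent growth 48 hours later.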 Values without a mark were called inactive. Calls of active or inactive are those of the source. Rule for the calls: active = growth percent below 10; inactive = the rest.
# Assays:
# Experiment in all cases: NCI-60 one-dose screen, 48 h (100 = growth as untreated, 0 = no growth, -100 = all killed)
# Details in all cases: 10 µM unless noted
# SR leukemia = tested on: SR leukemia
# RPMI-8226 leukemia = tested on: RPMI-8226 leukemia
# OVCAR-8 ovarian = tested on: OVCAR-8 ovarian
# OVCAR-5 ovarian = tested on: OVCAR-5 ovarian
# OVCAR-4 ovarian = tested on: OVCAR-4 ovarian
# SK-OV-3 ovarian = tested on: SK-OV-3 ovarian
# OVCAR-3 ovarian = tested on: OVCAR-3 ovarian
# HS 578T breast = tested on: HS 578T breast
# NCI/ADR-RES ovarian = tested on: NCI/ADR-RES ovarian
# IGROV1 ovarian = tested on: IGROV1 ovarian
Structure (SMILES),growth (SR leukemia),growth (RPMI-8226 leukemia),growth (OVCAR-8 ovarian),growth (OVCAR-5 ovarian),growth (OVCAR-4 ovarian),growth (SK-OV-3 ovarian),growth (OVCAR-3 ovarian),growth (HS 578T breast),growth (NCI/ADR-RES ovarian),growth (IGROV1 ovarian) [%]
Cc1cc2ccccn2c1C(=O)c1ccc(C(=O)c2ccccc2)cc1,-3.06% (active),82.1%,87.9%,87.8%,81.4%,111%,96%,86%,72%,–
Nc1nc(NC2CC2)c2ncn(C3C=CC(CO)C3)c2n1 (configuration not stated),80.8%,111%,93.9%,103%,106%,117%,110%,104%,104%,–
COc1ccc2cc(-c3nc4ccccc4[nH]3)c(=O)oc2c1,36.5%,115%,101%,101%,99.3%,104%,106%,125%,93%,–
O=C(COc1cccc(/C=C2\Oc3ccc4ccccc4c3C2=O)c1)c1ccc([N+](=O)[O-])cc1,3.73% (active),79.9%,97.6%,100%,81.8%,88.9%,103%,93.1%,102%,–
c1ccc2nc(Cn3c[n+](Cc4ccc5ccccc5n4)c4ccccc43)ccc2c1,14.7%,-6.43% (active),29.9%,71.1%,22.7%,57.4%,23.8%,60.5%,102%,–
COC(=O)c1cc2c(/C=C3/NC(=S)NC3=O)coc2n1C,78.3%,75.8%,76.3%,96.7%,112%,68.5%,95.6%,66.3%,105%,–
O=C(NN1C(=O)c2cc(C(=O)O)c(C(=O)O)cc2C1=O)c1ccncc1,119%,103%,112%,107%,116%,110%,131%,104%,116%,–
NC(=O)NS(=O)(=O)c1ccc(N2N=C(C(F)(F)F)CC2c2cc(C(F)(F)F)cc(C(F)(F)F)c2)cc1 (configuration not stated),66.2%,2.36% (active),79.8%,85.7%,69.7%,93%,69.7%,66.5%,77%,–
CC[n+]1c(/C=C/c2ccc(N3CCCC3)cc2)cccc1/C=C/c1ccc(N2CCCC2)cc1,57.2%,-41.1% (active),-87.3% (active),-80.1% (active),-73.8% (active),-95.6% (active),-90.1% (active),-70.2% (active),-68.6% (active),–
COc1ccc(C(=O)COc2cccc(/C=C3\COc4ccc5ccccc5c4C3=O)c2)cc1,35%,2.86% (active),36.9%,98.3%,28.1%,95.7%,64%,88%,46.5%,–
O=Cc1ccccc1C(=O)O,89.8%,106%,104%,97.9%,92.6%,104%,102%,100%,104%,–
O=C(O)c1ccc(CNS(=O)(=O)c2ccc3ccccc3c2)cc1,33.4%,112%,67.7%,115%,98.3%,109%,94.9%,81%,128%,–
CC(=O)N1N=C(c2ccc(Nc3ccnc4cc(Cl)ccc34)cc2)CC1c1ccc(Cl)cc1 (configuration not stated),2.79% (active),22.3%,66.9%,87.9%,45.2%,68.1%,29.2%,41%,22.9%,–
COc1cc(C2CC(C3C(=O)N(C)C(=O)N(C)C3=O)=NN2C=O)cc(OC)c1OC (configuration not stated),105%,99.7%,93.9%,107%,107%,76.4%,107%,–,99.8%,110
C/C(=C\CCc1ccoc1)CC/C=C(\C)CCCN1CCSCC1,45.6%,38.2%,89.8%,70.1%,75.3%,84.6%,44.4%,98.1%,73.8%,–
COC(=O)[C@H](CCCCNC(=O)OCc1ccccc1)NC(=O)[C@@H](NC(=O)Nc1cc(C(F)(F)F)cc(C(F)(F)F)c1)C(C)C,-23.3% [100 µM] (active),-20.6% [100 µM] (active),-22.1% [100 µM] (active),41.6% [100 µM],-68.8% [100 µM] (active),-23.4% [100 µM] (active),-92.5% [100 µM] (active),-1.7% [100 µM] (active),60.4% [100 µM],–
CCOC(=O)c1sc(NC(=O)COc2cccc(/C=C3\CCc4cc(OC)ccc4C3=O)c2)nc1C,-19.4% (active),12.6%,73%,98%,73.2%,99%,38.2%,91.7%,47.7%,–
CCCCCCCC[Si](OCC)(OCC)OCC,79.4%,99.2%,98.9%,104%,103%,105%,106%,109%,108%,–
O=C(/C=C(\Nc1ccccc1)c1ccccc1)c1cn(-c2ccc([N+](=O)[O-])cc2)nn1,69.4%,84%,53.5%,116%,87.9%,106%,112%,63%,111%,–
CCOC(=O)c1sc(NC(=O)COc2ccc(/C=C3\CCc4cc(OC)ccc4C3=O)cc2)nc1C,44.3%,42.5%,90.5%,103%,92.6%,122%,105%,94.4%,86.6%,–
O=C(O)CCNS(=O)(=O)c1ccc(-c2ccccc2)cc1,88.9%,69%,97.7%,107%,101%,107%,114%,9.34% (active),108%,–
COc1ccc2c(c1)CC/C(=C\c1ccc(OCC(=O)Nc3nc4ccccc4s3)cc1)C2=O,68.4%,85.4%,98.3%,87.8%,102%,104%,116%,73.5%,102%,–
O=c1oc2c(cc1-c1ccc([N+](=O)[O-])cc1)C(O)Oc1ccccc1-2 (configuration not stated),56.2%,50.2%,94.7%,82.1%,86.4%,99.6%,111%,102%,72.2%,–
O=[N+]([O-])c1cc([N+](=O)[O-])c(N2CCCC2)cc1NN=C(c1ccc(O)cc1)c1ccc(O)cc1,77.1%,82.2%,-45.4% (active),38.2%,81.6%,39.9%,89.8%,137%,33.6%,–
CC(=O)Nc1ccc(C(=O)COc2cccc(/C=C3\CCc4ccccc4C3=O)c2)cc1,52.4%,19.6%,88.4%,104%,83.4%,95.5%,238%,99.7%,83%,–
COC(=O)c1cc2oc(/C=N\NC(=O)c3cc4oc(C)c(C)c4[nH]3)cc2[nH]1,51.4%,35.1%,108%,111%,118%,100%,128%,108%,102%,–
COc1cccc(C2=NN(C(C)=O)C(c3cc(OC)c(OC)c(OC)c3)C2)c1 (configuration not stated),-6.23% (active),4.18% (active),37.5%,58.3%,48.5%,30.4%,33.1%,15.4%,19%,–
CCSc1nc(-c2ccc(F)cc2)c(C#N)c(=O)[nH]1,118%,105%,107%,95.9%,103%,111%,122%,117%,103%,–
